In PubChem BioAssay AID873 (PCMD, 2007):
The campaign covered roughly 210,000 compounds. About 1,300 (0.62%) were called active.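 How the source made its calls: active means inhibition of 40% or more; inactive means the rest.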 For the sample, actives were picked, then their nearest neighbours and some compounds at random.

The compounds below were run against Kallikrein-5 (Homo sapiens) (UniProt Q9Y337) (assay: human KLK5 protease inhibitors, primary screen, biochemical, 1536-well (AID 873;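 further: 0% = enzyme controls without compound and 100% = no-enzyme blanks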)). Details: recombinant hK5, fluorogenic AMC substrate cleavage; at 5 µM; stronger effect = higher value.
Kallikrein-5 (Homo sapiens), sequence (Q9Y337 67-293 limits assumed): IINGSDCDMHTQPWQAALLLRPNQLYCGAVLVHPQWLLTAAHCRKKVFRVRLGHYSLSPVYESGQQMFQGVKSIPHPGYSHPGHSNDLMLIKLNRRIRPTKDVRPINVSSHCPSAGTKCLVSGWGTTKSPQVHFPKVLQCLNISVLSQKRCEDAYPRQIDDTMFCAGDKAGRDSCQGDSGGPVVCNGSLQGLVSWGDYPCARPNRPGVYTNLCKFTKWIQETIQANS

SMILES | inhibition
Clc1ccc(-c2ncc3ccccn23)c(Cl)c1 | 2.07% (inactive)
CNC(=O)C(NC(=O)c1ccccc1)=C(C)C | 0.73% (inactive)
Cc1ccc(N2C(=O)CC(Nc3cccc4ccccc34)C2=O)cc1 (stereo unspecified) | 0.34% (inactive)
O=C(CSc1nc2c(cnn2-c2ccc(F)cc2)c(=O)[nH]1)N1CCCCCC1 | 68.2% (active)
COC(=O)c1ccc(NC(=O)c2ccco2)cc1 | -16.9% (inactive)
Cc1onc(NC(=O)c2ccc([N+](=O)[O-])o2)c1Br | 47.1% (active)
O=C(O)c1ccc(NC(=O)C2CCCCC2)cc1 | -4.28% (inactive)
COc1ccc(OC)c(NC(=O)N[C@H](Cc2ccccc2)C(=O)NN)c1 | -9.7% (inactive)
CCOc1ccccc1NC(=O)CCN1CCN(S(=O)(=O)c2ccc(OC)cc2)CC1 | 0.91% (inactive)
COc1cccc(N(CC(=O)Nc2cccc(F)c2)S(C)(=O)=O)c1 | 2.06% (inactive)
Cn1nccc1NS(=O)(=O)c1ccc(F)cc1 | 8.38% (inactive)
Cc1nnc(SCC(=O)N2CCOCC2)[nH]c1=O | -13.7% (inactive)
Cc1cc(=O)[nH]c(SCC(=O)Nc2ccc(Br)cc2)n1 | 2.46% (inactive)
Cc1ccccc1NC(=O)C(C)c1ccc(-c2ccccc2)c(F)c1 (stereo unspecified) | 1.97% (inactive)
COC(=O)c1nc(NC(=O)c2ccc(F)cc2)n[nH]1 | 1.4% (inactive)
COC(=O)C1=C(C)N=C2SC(C)C(=O)N2C1/C=C/c1ccccc1 (stereo unspecified) | 61.9% (active)
CCc1cc(CNC(=O)CC2C(=O)NCCN2Cc2ccccc2C(F)(F)F)on1 (stereo unspecified) | -3.44% (inactive)
COc1ccc(/C=C/c2nnc(NC(=O)C(C)C)s2)cc1 | 0.65% (inactive)
CCOC(=O)c1ccc(NC(=O)Cn2cnc3cc(C)c(C)cc32)cc1 | 3.77% (inactive)
CCS(=O)(=O)NCCc1ccc(OC)c(OC)c1 | -7.94% (inactive)
CC(C)N(C(=O)c1ccc(-c2ccccc2F)cc1)C(C)C | 52.5% (active)
C/C(Cc1ccccc1)=N\NC(=O)CNC(=O)c1ccc2c(c1)OCCO2 | -2.98% (inactive)
Cc1coc2cc3oc(=O)c(CCC(=O)O)c(C)c3cc12 | -1.04% (inactive)
Cc1nc2sc(C(=O)c3ccccc3)c(N)c2c2c1CCCC2 | 44% (active)
CNC(=O)NC(=O)C(C)N1CCN(C/C=C/c2ccccc2)CC1 (stereo unspecified) | -1.97% (inactive)
O=C(CS(=O)(=O)c1cn(Cc2ccc(Cl)cc2)c2ccccc12)N1CCOCC1 | 47% (active)

SMILES | inhibition
O=C(Nc1ccccc1-c1nnn(CC(=O)N2CCN(c3ccccc3)CC2)n1)c1cccs1 | 8.06% (inactive)
Cn1c(=O)c2c(-c3cccc(Br)c3)c(C#N)c(N)nc2n(C)c1=O | 2.05% (inactive)
COC(=O)c1cc(C(=O)OCC(=O)Nc2cc(C)on2)cc([N+](=O)[O-])c1 | 23.6% (inactive)
CC(=O)c1sc2nc(SCC(=O)N3CCCCC3)[nH]c(=O)c2c1C | -8.76% (inactive)
COc1cc(C(=O)N2C(=O)c3cccc(N)c3C2=O)cc(OC)c1OC | -10.2% (inactive)
CC(C)CNc1ncnc2c1cnn2Cc1ccc(Cl)cc1 | -1.93% (inactive)
C/C(Cc1ccccc1)=N\NC(=O)CNC(=O)c1ccccc1Cl | 47.7% (active)
CC(C)(C)n1nnnc1C(c1cccs1)N(Cc1cccnc1)CC1CCCO1 (stereo unspecified) | 45% (active)
Cc1c(C(=O)N(Cc2ccccc2)Cc2cccnc2)cnn1-c1ccc(F)cc1 | -6% (inactive)
Cc1ccc(-c2csc(-c3cc(C)on3)n2)cc1 | 44.8% (active)
CSc1nc(-c2ccco2)nn1C(=O)CCc1ccccc1 | -9.9% (inactive)
COc1ccccc1N1CCN(CCCCOc2ccc(F)cc2)CC1 | 40.1% (active)
CCN(CC)c1ccc(/C=N/NC(=O)c2cnccn2)c(O)c1 | -3.69% (inactive)
O=[N+]([O-])c1cccc2ncccc12 | -1.14% (inactive)
COC(=O)c1oc2ccc(Br)cc2c1NC(C)=O | 41.8% (active)
CC(C)c1csc(CN2CCC(CO)(Cc3ccccc3)CC2)n1 | 40.6% (active)
C=CCNc1cnn(-c2ccc(C)cc2)c(=O)c1Cl | 58% (active)
O=c1[nH]c2cccnc2n1-c1ccc([N+](=O)[O-])cc1 | 0.04% (inactive)
O=C(O)CSc1nccc2ccccc12 | -3.99% (inactive)
Cc1ccc(S(=O)(=O)N(C)CC(=O)OCC(=O)Nc2ccccc2)cc1 | 2.05% (inactive)
NC(=O)N1CCc2ccccc21 | -6.77% (inactive)
O=C(c1cnn2ccccc12)N1CCc2ccccc21 | 68.7% (active)
COc1cc(NS(=O)(=O)c2ccccc2)ccc1-n1nc(C)cc1C | -1.07% (inactive)
O=C(CNC(=O)c1cc(=O)[nH]c2ccccc12)Nc1ccc(F)c(F)c1 | 5.97% (inactive)
CCOc1ccc(/C(O)=C2\C(=O)C(=O)N(c3ccc(OC)cc3)C2c2ccccc2[N+](=O)[O-])cc1 (stereo unspecified) | -0.1% (inactive)
COc1ccc(C(=O)c2oc3ccc(Br)cc3c2NC(C)=O)cc1 | -25.1% (inactive)

SMILES | inhibition
C=CCn1c(SCC(=O)c2ccc(Br)cc2)nnc1C(C)NC(=O)Cc1ccc(OC)cc1 (stereo unspecified) | 53% (active)
CCn1c2ccccc2c2cc(CC(N)=O)ccc21 | 0.83% (inactive)
CCC(=O)/C=C1\Sc2ccccc2N1CC | -8.47% (inactive)
COC(=O)c1scc(S(=O)(=O)C(C)(C)C)c1-n1cccc1 | -2.13% (inactive)
Cn1c2c(c(=O)n(C)c1=O)C1c3ccccc3OCC1C(C)(C)O2 (stereo unspecified) | -2.4% (inactive)
Cc1cccc(NC(=O)/C(=C\c2ccco2)NC(=O)c2ccccc2)c1 | -17.2% (inactive)
O=C(Nc1ccccc1F)c1ccccc1-c1ccccc1 | -10.7% (inactive)
O=C(Nc1n[nH]c(C(F)(F)F)n1)c1cccs1 | 40.9% (active)
Brc1ccc2ncnc(NCc3cccnc3)c2c1 | -4.89% (inactive)
Cc1ccccc1Cn1c2ccccc2c2cnn(CC(=O)NCc3ccco3)c(=O)c21 | 1.05% (inactive)
C=CCNC(=O)c1ccc2c3n(nc2c1)-c1ccc(C)cc1CO3 | 2.58% (inactive)
O=C(O)c1ccccc1-c1ccccc1C(=O)Nc1cccc2ccccc12 | 3.53% (inactive)
CC1(C)CCSC(/C=C/c2ccccc2)=N1 | -4.94% (inactive)
COc1ccc(NC(=O)C2=NNC(=O)CC2)cc1S(=O)(=O)N1CCCCC1 | -2.9% (inactive)
CC1C(=O)NC(=O)C1c1ccccc1 (stereo unspecified) | 1.86% (inactive)
Cc1nc(SCC(=O)N2CC(=O)Nc3ccccc32)c2c(C)c(C)sc2n1 | -0.11% (inactive)
Cc1cccc(N(C)C(=O)c2cc3c(=O)[nH]c4ccc(C)cc4c3s2)c1 | 1.34% (inactive)
CSc1nc(-c2ccco2)nn1C(=O)c1ccccc1Cl | 52.2% (active)
Cc1cc2c(cc1C)N(Cc1ccccc1)C1=NCCCN12 | -0.81% (inactive)
O=C(CN1CCN(C/C=C/c2ccccc2)CC1)Nc1ccc(F)cc1F | 0.73% (inactive)
O=C(CSc1ccccc1)Nc1ccc(NC(=O)c2ccco2)cc1 | -26.9% (inactive)
COc1ccc(-c2nn(C)c(=O)c3ccccc23)cc1CNC(=O)C1CCCCC1 | 1.08% (inactive)
NC(=O)Cc1ccc2sc(-c3ccccc3)nc2c1 | 29.8% (inactive)
CCc1c(C)nc2c(-c3ccccc3)c(C)nn2c1Nc1ccc(NC(C)=O)cc1 | -10.1% (inactive)
COc1ccc(OC)c(-n2c(-c3ccn[nH]3)n[nH]c2=S)c1 | -4.85% (inactive)
Cc1cc(C(=O)NCCc2ccc(Cl)cc2)n(-c2ccccc2)n1 | 0.87% (inactive)

SMILES | inhibition
COCCNc1nc(-c2ccccc2)nc2c1oc1ccccc12 | 1.99% (inactive)
Cc1ccnc(NC(=O)CCC(=O)N(CC(=O)NCc2ccccc2)Cc2ccco2)c1 | -56.9% (inactive)
CCN1CCN(CCCCOc2ccccc2F)CC1 | -9.3% (inactive)
O=C(c1cccc(C(=O)N2CCc3ccccc32)n1)N1CCc2ccccc21 | -28.7% (inactive)
Cc1cc(C)n(CC(C)NCc2c(C(=O)N3CCOCC3)nc3c(C)cccn23)n1 (stereo unspecified) | 1.63% (inactive)
COCCNC(=S)N1CCN(C)CC1 | 0.97% (inactive)
Cc1ccc(Nc2c3c(nc4ccccc24)CCC3)cc1 | -1.22% (inactive)
O=c1c(/C=N/O)coc2ccc(Cl)cc12 | 3.19% (inactive)
CSc1ccccc1C(=O)Nc1cccc(C(C)=O)c1 | 45% (active)
C=C1CCN([C@H](C(=O)NCc2cc(OC)c(OC)c(OC)c2)C(C)C)S(=O)(=O)c2ccccc21 | 0.63% (inactive)
CC1CC(C)(C)n2c(O)c(N=NC(N)=S)c3cccc1c32 (stereo unspecified) | 50.7% (active)
Cc1ccc(Oc2cnn(-c3ccccc3)c(=O)c2Br)cc1 | -20.9% (inactive)
COc1ccccc1-n1cnc2cc(NS(=O)(=O)c3ccccc3)ccc21 | 53.3% (active)
O=C(Cc1ccccc1)N1N=C(c2ccncc2)CC1(O)C(F)(F)F (stereo unspecified) | -2.66% (inactive)
Cc1cc(C)nc(Nc2n[nH]c(-c3ccccc3N)n2)n1 | -1.46% (inactive)
CC(C)CCN1NC2(CCC(C)CC2)NC1=S (stereo unspecified) | 0.13% (inactive)
CCOC(=O)/C(C#N)=C/c1cn(CCC(=O)O)nc1-c1ccc(Br)cc1 | 0.91% (inactive)
NC(=O)Cc1ccc2c(c1)[nH]c1ccccc12 | 49.5% (active)
O=S(=O)(NCc1ccco1)c1cnc(Cl)c(Cl)c1 | 18.9% (inactive)
CC(C)(C)C(=O)NNC(=O)c1ccc(Oc2cc(Cl)cc(Cl)c2)o1 | 4.32% (inactive)
CC(C)c1nc(SCC(=O)NC(=O)NC(C)(C)C)n[nH]1 | -0.71% (inactive)
O=C(Nc1ccc(Br)cn1)c1ccc([N+](=O)[O-])o1 | -4.1% (inactive)
O=C(O)C1CCCCC1C(=O)Nc1ccc(Cl)cc1 (stereo unspecified) | 2.31% (inactive)
